± gives the standard deviation of the averaged measurements.
The molecules below were run on Drosophila ezoana antennal basiconic sensillum ab10 (assay: odor-evoked OSN spike response (post minus pre-stimulus); higher = stronger neuronal excitation). Settings: odor dilution: 10^-4.
Procedure: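 Single sensillum recordings from antennal basiconic sensilla of D. ezoana. A 500 ms pulse of odorant (10^-4 in mineral oil or DMSO) was delivered; the response is the change in action potential frequency between the 1 s pre- and post-stimulus windows (spikes/s).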

SMILES | odor-evoked OSN spike response
CC(C)=O [acetone] | 76.3 ± 21 spikes/s
